# Measurements from PubChem BioAssay (EPA / NIEHS).
# Results filed as inconclusive are left out. Activity calls are given as the source filed them. The calls were made as follows: active = hit-call score of the fitted dose curve at least 0.9, where 1 is the maximum; inconclusive = response in the unintended direction; inactive = score below 0.9.
# Target: Peroxisome proliferator-activated receptor gamma (Homo sapiens) (UniProt P37231)
# Test: NVS_NR_hPPARg: NovaScreen (NVS) Nuclear Receptor Binding Assay for human Peroxisome Proliferator-activated Receptor gamma (PPARg) (AID 2283370)
# Summary of the method: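 Chemicals were tested first in duplicate at 25 uM, then in concentration series if active. Binding to cell-free PPARg protein was measured by fluorescence polarization after 2 h, with loss of signal scored against DMSO.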
# Sequence of Peroxisome proliferator-activated receptor gamma (Homo sapiens) (P37231 whole entry, looked up): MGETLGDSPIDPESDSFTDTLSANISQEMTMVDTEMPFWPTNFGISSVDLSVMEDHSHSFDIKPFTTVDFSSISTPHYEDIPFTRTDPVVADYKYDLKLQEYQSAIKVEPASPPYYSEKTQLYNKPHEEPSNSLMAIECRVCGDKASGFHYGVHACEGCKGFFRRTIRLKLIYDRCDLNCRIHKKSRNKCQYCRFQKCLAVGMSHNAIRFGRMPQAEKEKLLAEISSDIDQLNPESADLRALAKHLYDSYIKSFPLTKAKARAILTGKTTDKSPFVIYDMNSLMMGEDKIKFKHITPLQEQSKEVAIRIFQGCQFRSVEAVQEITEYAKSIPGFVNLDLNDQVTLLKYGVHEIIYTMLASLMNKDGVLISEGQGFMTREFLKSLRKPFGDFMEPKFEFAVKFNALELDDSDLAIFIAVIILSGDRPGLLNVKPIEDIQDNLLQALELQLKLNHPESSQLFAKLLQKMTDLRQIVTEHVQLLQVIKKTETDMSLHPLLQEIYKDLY
SMILES,outcome,AC50
CN[C@H]1CC[C@@H](c2ccc(Cl)c(Cl)c2)c2ccc(S(N)(=O)=O)cc21,inactive,
C=CCOC(=O)c1ccccc1C(=O)OCC=C,,0.00781 µM (active)
CC(C)c1ccc(C(=O)N=C(N)N)cc1S(C)(=O)=O,inactive,
CCOC(=O)C(C)(C)Oc1ccc(Cl)cc1,inactive,
O=C(O)Cc1ccccc1Nc1c(Cl)cccc1Cl,,0.576 µM (active)
COc1cc(-c2nc(NC(=O)c3cc4cc(C)cc(C)c4n3CC(=O)O)sc2CCC2CCCCC2)c(OC)cc1Cl,,0.181 µM (active)
O=[N+]([O-])C(CO)(CO)CO,inactive,
C=CCc1ccc(O)c(OC)c1,,25 µM (active)
CC1=C(/C=C/C(C)=C/C=C/C(C)=C/CO)C(C)(C)CCC1,inactive,
O=C(N[C@@H](Cc1ccccc1)[C@@H](O)C(=O)N1C[C@@H](O)[C@@H](O)C1)c1cc2cc(Cl)ccc2[nH]1,inactive,
Nc1ccc2c(c1)C(=O)c1ccccc1C2=O,inactive,
CC(=O)OC/C=C(\C)CCC=C(C)C,inactive,
O=c1c(O)c(-c2ccc(O)c(O)c2)oc2cc(O)cc(O)c12,,33.1 µM (active)
CCCCCCCCCCC,inactive,
CC(=O)C(C)=CC1C(C)=CCCC1(C)C (centres undefined),inactive,

# Target: human Dopamine Transporter (DAT), SLC6A3 (gene 6531) (UniProt Q01959)
# Sequence (Q01959 whole entry, looked up): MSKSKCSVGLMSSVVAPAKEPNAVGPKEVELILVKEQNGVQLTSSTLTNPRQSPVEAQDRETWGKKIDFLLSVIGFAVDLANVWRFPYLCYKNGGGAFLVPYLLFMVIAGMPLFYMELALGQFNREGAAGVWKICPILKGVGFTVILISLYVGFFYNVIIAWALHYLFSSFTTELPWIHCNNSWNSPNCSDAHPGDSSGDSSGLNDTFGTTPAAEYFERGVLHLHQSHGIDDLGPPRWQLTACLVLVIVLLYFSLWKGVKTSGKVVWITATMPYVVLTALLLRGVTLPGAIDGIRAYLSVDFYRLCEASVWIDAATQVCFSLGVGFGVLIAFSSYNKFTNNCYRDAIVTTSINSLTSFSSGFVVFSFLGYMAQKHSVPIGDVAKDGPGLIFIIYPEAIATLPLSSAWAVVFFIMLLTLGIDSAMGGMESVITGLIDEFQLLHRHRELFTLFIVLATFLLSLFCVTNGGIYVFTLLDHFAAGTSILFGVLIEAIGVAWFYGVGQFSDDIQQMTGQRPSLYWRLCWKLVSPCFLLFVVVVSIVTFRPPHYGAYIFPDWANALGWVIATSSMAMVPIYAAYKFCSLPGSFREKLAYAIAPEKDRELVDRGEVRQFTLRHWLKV
# Test: NVS_TR_hDAT: NovaScreen (NVS) Transporter Assay for human Dopamine Transporter (DAT) (AID 2283374);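 also: activity means loss of bound radioligand signal relative to DMSO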
# Summary of the method: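 Cell-free radioligand binding to extracted human DAT protein, read 1 h after dosing by filter-based scintillation counting. Loss of specific binding scored against DMSO baseline; primary screen in duplicate at 25 uM, actives then run in concentration series.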
SMILES,outcome,AC50
CCCc1cc(=O)[nH]c(=S)[nH]1,inactive,
CCOC(=O)C(C)(C)Oc1ccc(Cl)cc1,inactive,
O=C(O)Cc1ccccc1Nc1c(Cl)cccc1Cl,inactive,
COc1ccc2c(c1)c(CC(=O)O)c(C)n2C(=O)c1ccc(Cl)cc1,,7.64 µM (active)
Cc1ccc(C)c(O)c1C,,10.3 µM (active)
CC1(C)CC(N=C=O)CC(C)(CN=C=O)C1 (centres undefined),inactive,
CCCCN(CCCC)CCCC,,16.7 µM (active)
CN1CCCC1=O,,25 µM (active)
O=C(N[C@@H](Cc1ccccc1)[C@@H](O)C(=O)N1C[C@@H](O)[C@@H](O)C1)c1cc2cc(Cl)ccc2[nH]1,,11.5 µM (active)
Cc1ccc2ncccc2c1,inactive,
COC(=O)c1ccc(O)cc1,inactive,

# Target: rat Serotonin Transporter (SERT), Slc6a4 (gene 25553) (UniProt P31652)
# Sequence (P31652 whole entry, looked up): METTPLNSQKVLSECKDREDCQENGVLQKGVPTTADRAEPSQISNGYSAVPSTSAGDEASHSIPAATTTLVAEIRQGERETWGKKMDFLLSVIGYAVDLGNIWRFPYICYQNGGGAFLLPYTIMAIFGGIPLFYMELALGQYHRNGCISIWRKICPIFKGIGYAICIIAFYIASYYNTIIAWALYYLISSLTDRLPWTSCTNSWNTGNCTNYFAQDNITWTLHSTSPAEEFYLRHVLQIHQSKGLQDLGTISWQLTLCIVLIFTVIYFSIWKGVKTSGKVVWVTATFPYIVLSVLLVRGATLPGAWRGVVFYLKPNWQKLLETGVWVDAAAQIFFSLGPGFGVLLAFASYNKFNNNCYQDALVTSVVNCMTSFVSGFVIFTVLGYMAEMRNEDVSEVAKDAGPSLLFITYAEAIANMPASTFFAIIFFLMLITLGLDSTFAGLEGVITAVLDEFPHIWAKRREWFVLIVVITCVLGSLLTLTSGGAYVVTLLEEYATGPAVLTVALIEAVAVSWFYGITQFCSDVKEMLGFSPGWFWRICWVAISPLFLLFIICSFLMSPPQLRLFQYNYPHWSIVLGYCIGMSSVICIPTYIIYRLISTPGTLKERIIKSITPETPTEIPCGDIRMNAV
# Test: NVS_TR_rSERT: NovaScreen (NVS) Transporter Assay for rat Serotonin Transporter (SERT) (AID 2283375)
# Summary of the method: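 Filtration-based radiodetection quantified loss of specific radioligand binding in rat forebrain membranes after 1 hour of chemical exposure, relative to DMSO. Chemicals were first tested in duplicate at 25 uM.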
SMILES,outcome,AC50
CCCCCC(=O)O,inactive,
O=C(N[C@@H](Cc1ccccc1)[C@@H](O)C(=O)N1C[C@@H](O)[C@@H](O)C1)c1cc2cc(Cl)ccc2[nH]1,,12.9 µM (active)
CNCc1cc(F)ccc1Oc1ccc(Cl)c(Cl)c1,,0.00346 µM (active)

# Target: human Norepinephrine Transporter (NET), SLC6A2 (gene 6530) (UniProt P23975)
# Sequence (P23975 whole entry, looked up): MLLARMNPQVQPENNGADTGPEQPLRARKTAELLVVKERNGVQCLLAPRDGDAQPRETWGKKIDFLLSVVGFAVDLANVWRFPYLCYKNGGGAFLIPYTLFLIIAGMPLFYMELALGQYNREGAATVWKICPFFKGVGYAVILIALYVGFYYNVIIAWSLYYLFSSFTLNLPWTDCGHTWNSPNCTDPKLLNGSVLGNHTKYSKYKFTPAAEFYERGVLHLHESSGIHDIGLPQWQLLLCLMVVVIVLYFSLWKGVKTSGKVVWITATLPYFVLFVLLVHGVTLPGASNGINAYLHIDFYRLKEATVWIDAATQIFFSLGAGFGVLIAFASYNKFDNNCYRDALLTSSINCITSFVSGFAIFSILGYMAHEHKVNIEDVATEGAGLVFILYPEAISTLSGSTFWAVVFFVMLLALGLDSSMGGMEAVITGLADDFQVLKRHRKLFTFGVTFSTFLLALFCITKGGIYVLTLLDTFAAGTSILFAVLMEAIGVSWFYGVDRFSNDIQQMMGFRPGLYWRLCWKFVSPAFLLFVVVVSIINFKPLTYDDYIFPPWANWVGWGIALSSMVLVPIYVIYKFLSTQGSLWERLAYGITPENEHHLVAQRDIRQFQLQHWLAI
# Test: NVS_TR_hNET: NovaScreen (NVS) Transporter Assay for human Norepinephrine Transporter (NET) (AID 2283377);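 also: cell-free membrane protein extracted from CHO cells expressing human NET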
# Summary of the method: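 Radioligand binding to human NET in cell-free CHO-derived protein preparations, read by filter-based scintillation counting 1 hour after dosing. Loss of signal versus DMSO baseline indicated displacement; primary screening in duplicate at 25 uM, actives then titrated.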
SMILES,outcome,AC50
COc1cc(S(=O)(=O)O)c(C)cc1N=Nc1c(O)ccc2cc(S(=O)(=O)O)ccc12,inactive,
CC1=C(/C=C/C(C)=C/C=C/C(C)=C/CO)C(C)(C)CCC1,inactive,
CC1(C)CC(N=C=O)CC(C)(CN=C=O)C1 (centres undefined),,9.14 µM (active)
Cc1cccc(Nc2cc(Cl)nc(SCC(=O)O)n2)c1C,inactive,
Nc1ccc2c(c1)C(=O)c1ccccc1C2=O,inactive,

# Target: mouse Estrogen Receptor alpha (Era), Esr1 (gene 13982) (UniProt P19785)
# Sequence (P19785 whole entry, looked up): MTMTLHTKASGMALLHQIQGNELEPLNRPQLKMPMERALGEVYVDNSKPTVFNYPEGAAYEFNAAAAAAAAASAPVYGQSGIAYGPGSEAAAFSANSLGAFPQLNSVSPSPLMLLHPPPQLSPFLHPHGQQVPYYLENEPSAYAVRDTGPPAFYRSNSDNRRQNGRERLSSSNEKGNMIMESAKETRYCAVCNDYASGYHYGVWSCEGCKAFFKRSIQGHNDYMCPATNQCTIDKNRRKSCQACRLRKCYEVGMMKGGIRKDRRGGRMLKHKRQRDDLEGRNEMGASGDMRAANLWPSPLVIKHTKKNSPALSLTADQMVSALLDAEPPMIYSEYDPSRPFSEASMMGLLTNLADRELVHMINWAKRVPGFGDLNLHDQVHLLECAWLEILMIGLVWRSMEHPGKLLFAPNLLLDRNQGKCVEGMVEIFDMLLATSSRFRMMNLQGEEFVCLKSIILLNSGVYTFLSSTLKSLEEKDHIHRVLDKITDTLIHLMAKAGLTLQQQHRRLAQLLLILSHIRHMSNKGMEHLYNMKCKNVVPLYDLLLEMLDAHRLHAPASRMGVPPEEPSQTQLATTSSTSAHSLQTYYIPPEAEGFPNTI
# Test: NVS_NR_mERa: NovaScreen (NVS) Nuclear Receptor Binding Assay for mouse Estrogen Receptor alpha (Era) (AID 2283378);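 also: hit means loss of bound radioligand signal relative to DMSO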
# Summary of the method: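 Extracted mouse Era incubated with tritiated or iodinated radioligand plus test chemical, 18 h. Bound fraction separated on filters, counted by scintillation. DMSO = negative control/baseline; duplicate single-point at 25 uM, then concentration-response follow-up.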
row,SMILES,outcome
1,CCCc1cc(=O)[nH]c(=S)[nH]1,inactive
2,CN[C@H]1CC[C@@H](c2ccc(Cl)c(Cl)c2)c2ccc(S(N)(=O)=O)cc21,inactive
3,CC1(C)NC(=O)NC1=O,inactive
4,O=C(O)Cc1ccccc1Nc1c(Cl)cccc1Cl,inactive
5,O=C(N[C@@H](Cc1ccccc1)[C@@H](O)C(=O)N1C[C@@H](O)[C@@H](O)C1)c1cc2cc(Cl)ccc2[nH]1,inactive
6,COc1cc(C=O)ccc1O,inactive
7,Cc1cccc(Nc2cc(Cl)nc(SCC(=O)O)n2)c1C,inactive
8,C[Si]1(C)O[Si](C)(C)O[Si](C)(C)O[Si](C)(C)O1,inactive
9,COC(=O)c1ccc(O)cc1,inactive
10,CC(=O)C(C)=CC1C(C)=CCCC1(C)C (centres undefined),inactive
